Among the data in ChEMBL document CHEMBL2218924, “A broad activity screen in support of a chemogenomic map for kinase signalling research and drug discovery” (Biochem J, 2013) are residual activity values, retold here.

Chain of RAF proto-oncogene serine/threonine-protein kinase (Homo sapiens) (P04049 whole entry): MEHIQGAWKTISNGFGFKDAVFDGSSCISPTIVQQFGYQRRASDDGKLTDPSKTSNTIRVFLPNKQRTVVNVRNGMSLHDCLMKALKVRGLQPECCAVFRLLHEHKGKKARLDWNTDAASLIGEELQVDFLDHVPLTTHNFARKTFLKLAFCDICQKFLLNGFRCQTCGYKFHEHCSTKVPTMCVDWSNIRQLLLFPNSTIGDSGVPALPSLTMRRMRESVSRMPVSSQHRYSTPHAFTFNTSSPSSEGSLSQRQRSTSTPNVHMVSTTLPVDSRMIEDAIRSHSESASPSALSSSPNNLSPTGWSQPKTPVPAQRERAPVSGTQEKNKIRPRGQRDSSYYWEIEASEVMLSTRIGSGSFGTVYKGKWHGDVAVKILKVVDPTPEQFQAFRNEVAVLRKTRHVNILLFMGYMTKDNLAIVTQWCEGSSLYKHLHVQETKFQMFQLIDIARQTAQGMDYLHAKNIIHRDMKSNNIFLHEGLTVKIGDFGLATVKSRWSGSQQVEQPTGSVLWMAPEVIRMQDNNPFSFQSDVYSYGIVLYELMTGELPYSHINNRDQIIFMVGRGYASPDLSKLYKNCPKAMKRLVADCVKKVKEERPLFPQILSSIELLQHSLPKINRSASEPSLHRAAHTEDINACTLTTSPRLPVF

The target of the first test is T1, Tyrosine-protein kinase ZAP-70 (Homo sapiens) (UniProt P43403).
T1 sequence (whole entry): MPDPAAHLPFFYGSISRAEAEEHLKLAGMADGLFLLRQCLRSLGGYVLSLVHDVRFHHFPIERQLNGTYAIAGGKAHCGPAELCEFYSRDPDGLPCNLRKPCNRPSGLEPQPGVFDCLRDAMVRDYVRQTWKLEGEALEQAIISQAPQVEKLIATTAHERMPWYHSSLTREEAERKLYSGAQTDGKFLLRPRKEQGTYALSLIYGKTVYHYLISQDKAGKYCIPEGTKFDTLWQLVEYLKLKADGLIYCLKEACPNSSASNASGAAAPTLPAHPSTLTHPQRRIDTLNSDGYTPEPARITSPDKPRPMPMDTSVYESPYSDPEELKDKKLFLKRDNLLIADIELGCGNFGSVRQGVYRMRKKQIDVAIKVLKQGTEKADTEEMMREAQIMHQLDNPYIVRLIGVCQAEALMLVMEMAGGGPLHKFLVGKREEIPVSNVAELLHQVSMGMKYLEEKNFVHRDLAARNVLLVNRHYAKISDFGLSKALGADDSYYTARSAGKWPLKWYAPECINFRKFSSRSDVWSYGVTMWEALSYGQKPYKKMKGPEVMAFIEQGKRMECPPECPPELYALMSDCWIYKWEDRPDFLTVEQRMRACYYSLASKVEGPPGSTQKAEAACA
As to conditions: at 10 µM.
Turning to `Cn1nc2c3c(cccc31)C(=O)c1ccccc1-2`, the residual activity amounted to 85%. Still for that read-out and setting: the value for `CC(=O)O/N=C1\C(=C2\C(=O)Nc3cc(Br)ccc32)Nc2ccccc21` was 87%; that for `CO[C@H]1[C@@H](OC)C[C@H](C)[C@@H](OC)C2=CC(=O)C=C(NC(=O)/C(C)=C/C=C/[C@H](OC)[C@@H](OC(N)=O)/C(C)=C/[C@@H]1C)C2=O` was 112%; that for `Cn1cc(/C=C2\C(=O)Nc3ccc(S(N)(=O)=O)cc32)c2ccccc21` was 125%. In the case of `Ic1cccc(CSc2nnc(-c3ccncc3)o2)c1`, the residual activity turned out to be 102%. For `O=C(Nc1cccc(Nc2cc(Nc3cccc(C(F)(F)F)c3)ncn2)c1)C1CC1`, the residual activity is 101%. For the compound `Cn1cnc2cc3c(Nc4cccc(Br)c4)ncnc3cc21`, the residual activity was 89%. Turning to `Nc1n[nH]c2nnc(-c3c(-c4ccccc4)nn4ccccc34)cc12`, the residual activity came out at 81%. Regarding `Cc1nc2cc3nc(-c4cccs4)cnc3cc2n1C`, the residual activity turned out to be 115%. `O=C1c2ccccc2-[n+]2ccc3c([nH]c4ccccc43)c21`: the residual activity was found to be 132%. With `O=C1NC(=O)/C(=C\c2ccc3nccnc3c2)S1`, the residual activity was determined as 94%. Turning to `COc1ccc(C(=O)Nc2sc3c(c2C(N)=O)CCCC3)cc1OC`, the residual activity is 114%. Same read-out and setting: to `COc1cc2ncnc(N3CCN(C(=O)Nc4ccc(Oc5ccccc5)cc4)CC3)c2cc1OC` belongs 98%. On the same count and under the same terms, the value for `O=C1Nc2cc(Br)ccc2/C1=C1/Nc2ccccc2/C1=N\O` was 95%.

In the case of `O=c1cc(N2CCOCC2)oc2c1ccc1ccccc12`, the residual activity turned out to be 93%.

On to `COc1ccc(CNc2nc(N(CCO)CCO)nc3c2ncn3C(C)C)cc1`, for which the residual activity stood at 88%. With `O=C1NC(=O)c2cc(Nc3ccc(F)cc3)c(Nc3ccc(F)cc3)cc21`, the residual activity was 119%.

In the case of `Oc1ccc(Nc2nc(-c3ccc(Cl)cc3)cs2)cc1`, the residual activity is 130%.

A further test concerns the target RAF proto-oncogene serine/threonine-protein kinase (Homo sapiens) (UniProt P04049). As to conditions: at 10 µM.
Take `Oc1ccc(-c2nc(-c3ccc(F)cc3)c(-c3ccncc3)[nH]2)cc1`: the residual activity was 1%. Turning to `CC(C)(C)c1cc(C=C(C#N)C#N)cc(Br)c1O`, the residual activity was found to be 70%.

Take `CN[C@@H]1C[C@H]2O[C@@](C)([C@@H]1OC)n1c3ccccc3c3c4c(c5c6ccccc6n2c5c31)C(=O)NC4`: the residual activity turned out to be 99%.

Usually residual activity stands for the signal under treatment as a percentage of the control signal.
